Consider 17 compounds from PubChem BioAssay (EPA / NIEHS).

Inconclusive results are not listed. Active and inactive are the calls of the source. The calls were made as follows: active = hit-call score of the fitted dose curve at least 0.9, where 1 is the maximum; inconclusive = response in the unintended direction; inactive = score below 0.9.

In this assay the target is Estrogen receptor (Homo sapiens) (UniProt P03372). The assay is described as follows: CCTE_Deisenroth_AIME_384WELL_LUC_Inactive: CCTE's 384-well Estrogen Receptor Transactivation Assay without AIME metabolic competence (ERTA luciferase; metabolism negative), Deisenroth Lab (AID 2284038).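 Also: VM7Luc4E2 breast cells given medium preincubated 2 h with S9-free microspheres; hits raise estrogen receptor luciferase signal so potencies reflect agonists.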 The method, then: CCTE_Deisenroth_AIME_384WELL (AIME metabolism assay) is a cell-based, single-readout assay that uses VM7Luc4E2, a human mammary gland/breast cell line, with measurements taken at 24 hour after chemical dosing in a 384-well plate.CCTE_Deisenroth_AIME_384WELL_LUC_Inactive is one of four assay components measured or calculated from the CCTE_Deisenroth_AIME_384WELL assay. It is designed to make measurements of luciferase induction, a form of inducible reporter, as detected with bioluminescence signals by luciferase-coupled ATP quantitation technology.CCTE_Deisenroth_AIME_384WELL_LUC_Inactive is a component of the CCTE_Deisenroth_AIME_384WELL assay that measures the effect of retroftting the VM7Luc ERTA assay with the Alginate Immobolization of Metabolic Enzymes (AIME) metabolism method. AIME is optimized to impart phase I hepatic metabolism using phenobarbital/beta-naphthoflavone induced hepatic S9 from male Sprague Dawley rats. Parent chemicals are incubated for 2 hours in the AIME assay prior to transfer to the VM7Luc ERTA assay plate. […] This endpoint evaluates reporter induction in metabolism negative mode. Using a type of inducible reporter in VM7Luc cells, gain-of-signal activity can be used to understand changes in the reporter gene as they relate to xenobiotic metabolism and the gene ESR1. This assay endpoint, CCTE_Deisenroth_AIME_384WELL_LUC_Inactive, was analyzed in the positive analysis fitting direction relative to 17beta-estradiol as the positive control in the ERTA assay. To generalize the intended target to other relatable targets, this assay endpoint is annotated to the nuclear receptor intended target family, where the subfamily is steroidal.
Estrogen receptor (Homo sapiens), sequence (P03372 whole entry, looked up): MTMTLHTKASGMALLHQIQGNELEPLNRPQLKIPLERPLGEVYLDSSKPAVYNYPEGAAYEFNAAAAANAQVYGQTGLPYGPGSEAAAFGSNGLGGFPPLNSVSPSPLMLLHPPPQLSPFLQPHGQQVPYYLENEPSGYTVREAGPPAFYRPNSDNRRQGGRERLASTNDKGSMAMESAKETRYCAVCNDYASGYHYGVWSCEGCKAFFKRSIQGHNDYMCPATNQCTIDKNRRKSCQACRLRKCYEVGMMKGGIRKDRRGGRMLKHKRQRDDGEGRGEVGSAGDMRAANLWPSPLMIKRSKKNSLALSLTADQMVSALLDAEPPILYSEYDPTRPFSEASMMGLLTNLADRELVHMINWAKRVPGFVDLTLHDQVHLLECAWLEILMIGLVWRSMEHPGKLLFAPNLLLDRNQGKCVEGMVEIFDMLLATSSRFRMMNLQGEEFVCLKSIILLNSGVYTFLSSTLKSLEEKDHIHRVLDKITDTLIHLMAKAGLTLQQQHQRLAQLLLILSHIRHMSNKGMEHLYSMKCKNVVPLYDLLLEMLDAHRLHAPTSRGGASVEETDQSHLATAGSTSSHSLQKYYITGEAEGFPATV
The AIME procedure consists of a preparative "pre-stamping" step using a barium chloride/poly-L-lysine (PLL) solution followed by "stamping" the lid in alginate-hepatic S9 (metabolism positive) or alginate-water (metabolism negative) to form microspheres. Once stamping is completed, the AIME lids are placed in duplicate microplates (metabolism positive or negative) containing chemical solutions and incubated for two hours to facilitate metabolic reactions. The conditioned medium, containing parent chemical or metabolites, is then transferred to the cell-based VM7Luc Estrogen Receptor Transactivation Assay (ERTA) for 24 hours. A typical experimental design tests a 10-point concentration series (0.002 - 200 uM) for 8 compounds (96-well format)1 or 32 compounds (384-well format)2 in single technical replicate. AIME assay controls include trans-stilbene (bioactivated control) and ethylparaben (bioinactivated control). ERTA assay plate controls include 17-beta estradiol (positive control) and DMSO (solvent control). Experiments typically comprise a minimum of four experimental replicates (n=4).
Consider `CC1(C)C(=O)NC(=O)N1CO`, for which the outcome was inactive.

Turning to `Cc1ccc(C(C)(C)C)c(O)c1`, the call was inactive.

Turning to `CSc1ccc(Oc2ccc(S(N)(=O)=O)cc2CN(C)C)cc1C`, the call was inactive.

`O=[Si]=O`: the compound was classed as inactive.

For `O=C(O)c1[nH]n(-c2ccc(S(=O)(=O)O)cc2)c(=O)c1N=Nc1ccc(S(=O)(=O)O)cc1`, the compound was called inactive.

`CC(C)c1cccc(C(C)C)c1`: the compound was called inactive.

In general, AC50 refers to the midpoint of the concentration-response curve, whichever way the signal moves. As to `O=C(O)CN(CC(=O)O)CC(=O)O`, the AC50 is 28.8 µM (active).

Consider `O=C1CCCCC1`, for which the compound was classed as inactive.

On to `NC1CCCCC1`, for which the result was inactive.

As for `c1ccc2occc2c1`, the result was inactive.

For the compound `CC(C)OC(=O)C(C)(C)Oc1ccc(C(=O)c2ccc(Cl)cc2)cc1`, the outcome was inactive.

For the compound `CN(C)CCCN(C)CCCN(C)C`, the result was inactive.

On to `CCCCCCCC(=O)OC`, for which the compound was called inactive.

As to `CCCCCCC(CCCCCCCCCCC(=O)OCC(COC(C)=O)OC(C)=O)OC(C)=O` (configuration not stated), the outcome was inactive.

As to `COC(=O)CCC(=O)OC`, the result was inactive.

For `CCCCCCCCCCCCCCCCO`, the result was inactive.

With `O=C(O)CC(O)(CC(=O)O)C(=O)O`, the compound was classed as inactive.
